Reference: PubChem BioAssay

The compounds below were run against PEG-3 (UniProt Q6IN02) (assay: Peg3 promoter luciferase inhibitors, potency, dose response, cell-based, HeLa, CREF/GAPDH counter-screen panel (AID 624167)). Conditions: CREF/GAPDH counter-screens; HeLa PEG-Prom luciferase reporter, overnight, run 1, dose range 1, at 100 µM (top of the series) unless noted.
PEG-3, sequence (Q6IN02 whole entry, looked up): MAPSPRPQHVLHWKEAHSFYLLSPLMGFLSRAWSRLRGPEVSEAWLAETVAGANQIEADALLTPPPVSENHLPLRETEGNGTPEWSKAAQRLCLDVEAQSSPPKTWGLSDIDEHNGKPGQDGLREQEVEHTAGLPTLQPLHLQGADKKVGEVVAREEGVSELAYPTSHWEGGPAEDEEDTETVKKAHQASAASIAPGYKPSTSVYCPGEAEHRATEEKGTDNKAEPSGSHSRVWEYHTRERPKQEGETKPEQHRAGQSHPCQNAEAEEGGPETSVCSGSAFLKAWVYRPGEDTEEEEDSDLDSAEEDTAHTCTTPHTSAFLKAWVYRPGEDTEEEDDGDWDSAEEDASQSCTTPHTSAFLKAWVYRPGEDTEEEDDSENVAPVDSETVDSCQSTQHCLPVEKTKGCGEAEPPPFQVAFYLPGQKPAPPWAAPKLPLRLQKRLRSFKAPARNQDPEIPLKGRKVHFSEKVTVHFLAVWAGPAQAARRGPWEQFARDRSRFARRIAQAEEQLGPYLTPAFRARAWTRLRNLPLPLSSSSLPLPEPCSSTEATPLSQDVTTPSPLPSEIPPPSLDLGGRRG
Compound `CN(Cc1ccccc1)C(=O)c1ccc(Nc2nc(C(N)Cc3ccccc3)cs2)nc1` (stereo not drawn) has an inhibition of 102%. `CCn1c2ccccc2c2cc(NC(=O)C(C)OC(=O)c3ccc(NC(=O)CC#N)cc3)ccc21` (stereo not drawn) showed an inhibition of 97.5%. `CCOc1cc(/C=N/Nc2nc(-c3cccc(S(=O)(=O)N4CCCC4)c3)cs2)ccc1O` was tested, and the inhibition was 77.8%. Compound `Cc1cc(C(=O)CN2C(=O)c3ccccc3S2(=O)=O)c(C)n1C(C)C` has an inhibition of 101%. Compound `CC(C)n1cc(CN2CCC(C(=O)Nc3cccc(-c4cccc(Cl)c4)c3)CC2)cn1` has an inhibition of 99.3%. `Cc1ccc(-n2cc(CNCCCn3ccnc3C)c(-c3ccc(F)cc3)n2)cc1` was tested, and the inhibition was 99.8%. In the case of `CCC(C)Sc1ccc(-c2nc3ccccn3c2NCc2ccccc2)cc1OC` (stereo not drawn), the inhibition is reported as 102%. For `COc1cc(CNCCN2CCOCC2)ccc1OCc1ccc(Cl)cc1Cl`, the inhibition was 102%. Work on `COCc1ccc(CN2CCC(C(=O)Nc3cccc(-c4cccc(Cl)c4)c3)CC2)o1` yielded an inhibition of 97.5%. `COc1cc(/C=C/[N+](=O)[O-])ccc1OC(=O)/C=C/c1ccc(F)cc1` was tested, and the inhibition was -70.5%. For `O=[N+]([O-])c1ccc(-c2nc(Nc3cccc(O)c3)c3ccccc3n2)cc1`, the inhibition was 99.4%. `CN(C)CCNc1ccc(CO)c2oc3ccc(O)cc3c(=O)c12` showed an inhibition of 99.1%. `O/N=C(\c1ccc(Cl)cc1Cl)c1ncc(C(F)(F)F)cc1Cl` gave an inhibition of 86%. Compound `CCOC(=O)c1ccc2ncc(C(=O)OCC)c(NCCN(C)C)c2c1` has an inhibition of 73%. With `CCC(C)NCCOCCOc1ccc(Cl)c2ccccc12` (stereo not drawn) the inhibition was 102%. Compound `COc1ccc(/C=C/C(=O)c2ccc3c(c2)OCCO3)cc1[N+](=O)[O-]` has an inhibition of 97.9%. Work on `COc1cc(-c2cc(C(=O)N(C)Cc3ccccc3)c3ccccc3n2)cc(OC)c1OC` yielded an inhibition of 79.4%. `CCN(CC)CCCCNc1ncc2cc(-c3cc(OC)cc(OC)c3)c(NC(=O)NC(C)(C)C)nc2n1` showed an inhibition of 97.1%. Compound `CSc1ccc(CN(C)C(=O)C(Cc2ccccc2)NC(=O)c2ccccc2)cc1` (stereo not drawn) has an inhibition of 101%. Work on `CC(=O)Nc1ccc(S(=O)(=O)N(Cc2ccco2)Cc2cc3ccccc3[nH]c2=O)cc1` yielded an inhibition of 91.7%. In the case of `COc1cc(/C=C2\SC(=S)N(CCC(=O)N3CCCCC3)C2=O)cc(OC)c1OC`, the inhibition is reported as 98.1%. For `COc1cccc(C(=O)O/N=C(\N)c2ccccn2)c1`, the inhibition was 102%. `COc1ccc(CCNC(=O)c2cc3c(=O)n4ccccc4nc3n(C3CCCCC3)c2=N)cc1` was tested, and the inhibition was 102%. `CN(C)S(=O)(=O)c1cccc(NC(=O)CSc2cccc3cccnc23)c1` showed an inhibition of 99.3%. In the case of `O=C(C=Cc1ccccn1)c1ccccc1`, the inhibition is reported as 101%. With `Cc1ccc(N2CC(C(=O)Nc3nccs3)CC2=O)cc1Cl` (stereo not drawn) the inhibition was 99.5%. In the case of `COc1cc(NC(=O)c2cccc(C)c2)ccc1NC(=O)c1cc2ccccc2o1`, the inhibition is reported as 76.6% [run 1, dose range 1, at 50 µM]. Work on `Cc1ccc(C2=NC(=O)/C(=C/c3cc(O)c(O)c(Br)c3)S2)cc1` yielded an inhibition of 88.6%. In the case of `CCN1CCc2c(sc(NC(=O)c3ccc(S(=O)(=O)N4CCCCCC4)cc3)c2C(=O)NC)C1`, the inhibition is reported as 94.4%. In the case of `CC1CCCC(C)N1C(=C(Cl)Cl)C(=C1SCCS1)[N+](=O)[O-]` (stereo not drawn), the inhibition is reported as 50.8%. Compound `O=C1/C(=C/c2ccccc2Cl)SC(=S)N1CCCC(=O)N(CCO)c1ccccc1` has an inhibition of 99.7%. In the case of `CC(C)CC(N)c1csc(NC(=O)Nc2ccccc2C(C)C)n1` (stereo not drawn), the inhibition is reported as 99%. In the case of `N#Cc1c(N)nc(SCc2ccncc2)c(C#N)c1-c1cccs1`, the inhibition is reported as 94.6%. `COc1ccc(-c2cc(C(=O)N(C)Cc3cccc(OC)c3OC)c3ccccc3n2)cc1OC` gave an inhibition of 72.4%. Compound `N=c1c2c(-c3ccccc3)c(-c3ccccc3)n(Cc3ccccc3)c2ncn1CCO` has an inhibition of 96.4%. `CCCN1C/C(=C/c2cccc([N+](=O)[O-])c2)C(=O)/C(=C/c2cccc([N+](=O)[O-])c2)C1` was tested, and the inhibition was 26.2%. Work on `O=C(Nc1ccc(-c2nc3ccccc3o2)cc1)c1ccc(N2CCOCC2)c([N+](=O)[O-])c1` yielded an inhibition of 17.1%. Work on `CC(=O)Nc1ccc(Nc2nc(C)c([N+](=O)[O-])c(Nc3ccccc3)n2)cc1` yielded an inhibition of 99.5%. With `CC1CCCCN1CCNC(=O)c1ccc2c(=O)n(Cc3ccc(Cl)cc3)c(=S)[nH]c2c1` (stereo not drawn) the inhibition was 101%.

What follows are compounds tested against PEG-3 (UniProt Q6IN02) in the same assay as above. Conditions: CREF/GAPDH counter-screens; HeLa PEG-Prom luciferase reporter, overnight, run 2, dose range 1, at 100 µM (top of the series) unless noted.
Work on `CN(Cc1ccccc1)C(=O)c1ccc(Nc2nc(C(N)Cc3ccccc3)cs2)nc1` (stereo not drawn) yielded an inhibition of 101%. Work on `CCn1c2ccccc2c2cc(NC(=O)C(C)OC(=O)c3ccc(NC(=O)CC#N)cc3)ccc21` (stereo not drawn) yielded an inhibition of 83.1%. With `CCOc1cc(/C=N/Nc2nc(-c3cccc(S(=O)(=O)N4CCCC4)c3)cs2)ccc1O` the inhibition was 95.5%. With `Cc1cc(C(=O)CN2C(=O)c3ccccc3S2(=O)=O)c(C)n1C(C)C` the inhibition was 94.7%. Work on `CC(C)n1cc(CN2CCC(C(=O)Nc3cccc(-c4cccc(Cl)c4)c3)CC2)cn1` yielded an inhibition of 101%. `Cc1ccc(-n2cc(CNCCCn3ccnc3C)c(-c3ccc(F)cc3)n2)cc1` gave an inhibition of 98.7%. Compound `CCC(C)Sc1ccc(-c2nc3ccccn3c2NCc2ccccc2)cc1OC` (stereo not drawn) has an inhibition of 89.4%. Work on `COc1cc(CNCCN2CCOCC2)ccc1OCc1ccc(Cl)cc1Cl` yielded an inhibition of 101%. For `COCc1ccc(CN2CCC(C(=O)Nc3cccc(-c4cccc(Cl)c4)c3)CC2)o1`, the inhibition was 99%. Compound `COc1cc(/C=C/[N+](=O)[O-])ccc1OC(=O)/C=C/c1ccc(F)cc1` has an inhibition of -151%. In the case of `O=[N+]([O-])c1ccc(-c2nc(Nc3cccc(O)c3)c3ccccc3n2)cc1`, the inhibition is reported as 101%. In the case of `CN(C)CCNc1ccc(CO)c2oc3ccc(O)cc3c(=O)c12`, the inhibition is reported as 101%. For `O/N=C(\c1ccc(Cl)cc1Cl)c1ncc(C(F)(F)F)cc1Cl`, the inhibition was 97.3%. With `CCOC(=O)c1ccc2ncc(C(=O)OCC)c(NCCN(C)C)c2c1` the inhibition was 77.3%. Work on `CCC(C)NCCOCCOc1ccc(Cl)c2ccccc12` (stereo not drawn) yielded an inhibition of 98.8%. Work on `COc1ccc(/C=C/C(=O)c2ccc3c(c2)OCCO3)cc1[N+](=O)[O-]` yielded an inhibition of 99%. For `COc1cc(-c2cc(C(=O)N(C)Cc3ccccc3)c3ccccc3n2)cc(OC)c1OC`, the inhibition was 94.8%. With `CCN(CC)CCCCNc1ncc2cc(-c3cc(OC)cc(OC)c3)c(NC(=O)NC(C)(C)C)nc2n1` the inhibition was 101%. `CSc1ccc(CN(C)C(=O)C(Cc2ccccc2)NC(=O)c2ccccc2)cc1` (stereo not drawn) showed an inhibition of 96.7%. `CC(=O)Nc1ccc(S(=O)(=O)N(Cc2ccco2)Cc2cc3ccccc3[nH]c2=O)cc1` was tested, and the inhibition was 71.7%. `COc1cc(/C=C2\SC(=S)N(CCC(=O)N3CCCCC3)C2=O)cc(OC)c1OC` was tested, and the inhibition was 99%. In the case of `COc1cccc(C(=O)O/N=C(\N)c2ccccn2)c1`, the inhibition is reported as 95.8%. Work on `COc1ccc(CCNC(=O)c2cc3c(=O)n4ccccc4nc3n(C3CCCCC3)c2=N)cc1` yielded an inhibition of 102%. In the case of `CN(C)S(=O)(=O)c1cccc(NC(=O)CSc2cccc3cccnc23)c1`, the inhibition is reported as 101%. `O=C(C=Cc1ccccn1)c1ccccc1` gave an inhibition of 101%. In the case of `Cc1ccc(N2CC(C(=O)Nc3nccs3)CC2=O)cc1Cl` (stereo not drawn), the inhibition is reported as 63.6%. In the case of `COc1cc(NC(=O)c2cccc(C)c2)ccc1NC(=O)c1cc2ccccc2o1`, the inhibition is reported as 94.6% [run 2, dose range 1, at 50 µM]. Work on `Cc1ccc(C2=NC(=O)/C(=C/c3cc(O)c(O)c(Br)c3)S2)cc1` yielded an inhibition of 79.4%. `CCN1CCc2c(sc(NC(=O)c3ccc(S(=O)(=O)N4CCCCCC4)cc3)c2C(=O)NC)C1` gave an inhibition of 94.9%. `CC1CCCC(C)N1C(=C(Cl)Cl)C(=C1SCCS1)[N+](=O)[O-]` (stereo not drawn) was tested, and the inhibition was 68.9%. With `O=C1/C(=C/c2ccccc2Cl)SC(=S)N1CCCC(=O)N(CCO)c1ccccc1` the inhibition was 102%. Compound `CC(C)CC(N)c1csc(NC(=O)Nc2ccccc2C(C)C)n1` (stereo not drawn) has an inhibition of 101%. `N#Cc1c(N)nc(SCc2ccncc2)c(C#N)c1-c1cccs1` showed an inhibition of 99.2%. `COc1ccc(-c2cc(C(=O)N(C)Cc3cccc(OC)c3OC)c3ccccc3n2)cc1OC` showed an inhibition of 74.7%. Compound `N=c1c2c(-c3ccccc3)c(-c3ccccc3)n(Cc3ccccc3)c2ncn1CCO` has an inhibition of 97.6%. For `CCCN1C/C(=C/c2cccc([N+](=O)[O-])c2)C(=O)/C(=C/c2cccc([N+](=O)[O-])c2)C1`, the inhibition was 30.1%. `O=C(Nc1ccc(-c2nc3ccccc3o2)cc1)c1ccc(N2CCOCC2)c([N+](=O)[O-])c1` showed an inhibition of 37.6%. With `CC(=O)Nc1ccc(Nc2nc(C)c([N+](=O)[O-])c(Nc3ccccc3)n2)cc1` the inhibition was 93.4%. `CC1CCCCN1CCNC(=O)c1ccc2c(=O)n(Cc3ccc(Cl)cc3)c(=S)[nH]c2c1` (stereo not drawn) was tested, and the inhibition was 99.1%.
